A selection: hits, their analogues and other compounds. The true share with any hit is near 3.6%.
mHTT CaM bind – disrupts binding of mutant huntingtin to calmodulin | P42858 | AlphaScreen His-mHTT/GST-CaM binding, luminescence | inhibition, % at 15 µM | 3.6% of 190,000 active;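 note: 0% = both proteins with DMSO and 100% = one protein alone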
Target sequence (P42858 whole entry, looked up, stated change not applied): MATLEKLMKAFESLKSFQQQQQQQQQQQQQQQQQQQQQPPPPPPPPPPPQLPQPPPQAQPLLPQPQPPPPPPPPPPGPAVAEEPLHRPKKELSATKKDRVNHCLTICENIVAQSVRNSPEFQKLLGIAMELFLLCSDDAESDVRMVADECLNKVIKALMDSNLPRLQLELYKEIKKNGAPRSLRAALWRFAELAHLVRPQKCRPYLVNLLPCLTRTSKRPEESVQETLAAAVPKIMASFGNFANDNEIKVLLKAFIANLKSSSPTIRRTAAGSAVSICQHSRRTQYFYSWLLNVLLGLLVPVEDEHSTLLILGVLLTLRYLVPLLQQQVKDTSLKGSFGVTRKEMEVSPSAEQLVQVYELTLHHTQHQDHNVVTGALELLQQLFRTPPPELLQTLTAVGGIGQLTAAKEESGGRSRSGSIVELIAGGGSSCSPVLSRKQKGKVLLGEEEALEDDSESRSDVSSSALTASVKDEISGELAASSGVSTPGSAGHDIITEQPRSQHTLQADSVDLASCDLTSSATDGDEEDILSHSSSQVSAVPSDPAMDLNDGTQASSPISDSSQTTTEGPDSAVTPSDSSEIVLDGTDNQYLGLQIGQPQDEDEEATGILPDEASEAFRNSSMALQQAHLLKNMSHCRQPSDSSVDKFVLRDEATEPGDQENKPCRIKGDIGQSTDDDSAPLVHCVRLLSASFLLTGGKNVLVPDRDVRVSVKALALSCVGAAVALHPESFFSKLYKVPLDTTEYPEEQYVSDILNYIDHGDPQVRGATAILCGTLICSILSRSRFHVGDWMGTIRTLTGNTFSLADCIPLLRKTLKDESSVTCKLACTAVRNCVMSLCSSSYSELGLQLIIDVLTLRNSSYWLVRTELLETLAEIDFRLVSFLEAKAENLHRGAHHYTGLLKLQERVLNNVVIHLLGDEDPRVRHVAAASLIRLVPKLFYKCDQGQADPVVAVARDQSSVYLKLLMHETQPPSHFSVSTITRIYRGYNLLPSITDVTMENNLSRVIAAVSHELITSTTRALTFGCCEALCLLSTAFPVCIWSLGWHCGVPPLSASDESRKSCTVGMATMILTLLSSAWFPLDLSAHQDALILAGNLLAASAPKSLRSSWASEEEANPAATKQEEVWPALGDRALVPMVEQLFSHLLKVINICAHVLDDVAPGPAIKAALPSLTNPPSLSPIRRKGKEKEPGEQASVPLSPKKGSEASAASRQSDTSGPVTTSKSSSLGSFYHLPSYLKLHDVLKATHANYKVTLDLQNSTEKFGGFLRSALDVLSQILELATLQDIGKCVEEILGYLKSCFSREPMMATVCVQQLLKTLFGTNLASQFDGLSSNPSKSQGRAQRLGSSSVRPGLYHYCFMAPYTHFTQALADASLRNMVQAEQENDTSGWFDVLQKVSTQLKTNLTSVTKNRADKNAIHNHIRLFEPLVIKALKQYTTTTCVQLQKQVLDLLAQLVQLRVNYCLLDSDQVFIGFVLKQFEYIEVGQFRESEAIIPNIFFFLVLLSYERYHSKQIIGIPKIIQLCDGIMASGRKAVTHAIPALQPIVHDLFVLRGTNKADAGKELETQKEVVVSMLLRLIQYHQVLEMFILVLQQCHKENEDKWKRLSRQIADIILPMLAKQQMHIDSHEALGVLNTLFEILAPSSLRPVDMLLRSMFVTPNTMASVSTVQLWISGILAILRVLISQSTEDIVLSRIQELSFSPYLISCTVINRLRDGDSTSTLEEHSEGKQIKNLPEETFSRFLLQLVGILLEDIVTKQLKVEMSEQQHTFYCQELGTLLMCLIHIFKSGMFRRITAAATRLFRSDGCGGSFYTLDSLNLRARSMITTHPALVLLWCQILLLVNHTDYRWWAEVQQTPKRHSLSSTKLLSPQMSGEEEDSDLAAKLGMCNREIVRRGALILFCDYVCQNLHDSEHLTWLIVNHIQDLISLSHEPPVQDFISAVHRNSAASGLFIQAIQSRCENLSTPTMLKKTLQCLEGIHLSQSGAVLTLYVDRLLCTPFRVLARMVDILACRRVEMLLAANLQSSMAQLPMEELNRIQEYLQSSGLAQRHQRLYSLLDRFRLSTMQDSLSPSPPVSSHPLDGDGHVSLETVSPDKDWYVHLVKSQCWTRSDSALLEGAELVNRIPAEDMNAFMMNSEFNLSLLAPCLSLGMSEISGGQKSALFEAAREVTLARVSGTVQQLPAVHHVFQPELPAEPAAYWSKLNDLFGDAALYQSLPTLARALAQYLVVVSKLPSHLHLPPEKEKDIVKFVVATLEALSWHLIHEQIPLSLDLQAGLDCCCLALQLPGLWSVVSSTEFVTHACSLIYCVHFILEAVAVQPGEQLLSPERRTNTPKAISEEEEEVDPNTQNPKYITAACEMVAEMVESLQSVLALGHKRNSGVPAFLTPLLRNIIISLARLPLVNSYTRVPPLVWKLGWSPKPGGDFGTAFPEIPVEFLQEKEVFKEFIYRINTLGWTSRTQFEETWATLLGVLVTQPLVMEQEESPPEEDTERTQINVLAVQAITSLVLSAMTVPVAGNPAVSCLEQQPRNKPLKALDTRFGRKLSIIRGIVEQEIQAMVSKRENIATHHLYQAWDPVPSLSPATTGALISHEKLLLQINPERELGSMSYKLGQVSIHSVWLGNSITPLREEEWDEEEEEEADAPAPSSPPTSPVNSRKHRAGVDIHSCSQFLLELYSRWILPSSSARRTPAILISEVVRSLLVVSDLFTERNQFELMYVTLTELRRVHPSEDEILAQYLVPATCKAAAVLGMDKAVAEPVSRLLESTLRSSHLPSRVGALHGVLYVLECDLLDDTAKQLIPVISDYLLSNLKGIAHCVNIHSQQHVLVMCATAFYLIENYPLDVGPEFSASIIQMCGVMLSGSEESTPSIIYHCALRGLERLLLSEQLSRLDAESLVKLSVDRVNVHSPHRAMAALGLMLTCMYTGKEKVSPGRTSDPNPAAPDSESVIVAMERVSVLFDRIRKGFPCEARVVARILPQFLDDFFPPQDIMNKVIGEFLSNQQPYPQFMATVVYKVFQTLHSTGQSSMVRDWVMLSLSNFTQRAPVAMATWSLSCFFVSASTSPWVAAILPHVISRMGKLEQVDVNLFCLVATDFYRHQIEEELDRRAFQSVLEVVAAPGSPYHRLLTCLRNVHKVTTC
Pf apPOL inh – Pf-apPOL DNA polymerase inhibition. Recombinant Pf-apPOL, molecular beacon fluorescence, 1.5 h. inhibition, % at 10 µM. 0.25% of 210,000 active. AID 1794808
The depositor's hits bear a star; nt = not tested or not shown; ! = a repeat was not active. Cut-off read from the data, not from the text of the source: active = inhibition above about 50%; inactive = the rest.

SMILES	mHTT CaM bind	Pf apPOL inh
CC(=O)Nc1ccc2nc(N3CCC(C(=O)N4CCCCC4)CC3)cc(C)c2c1	0	-1
O=C(NCCCn1ccnc1)C(=O)NCc1ccc(F)cc1	70*	-6
O=C1CC(c2ccccc2)CC2=C1C(c1ccc(C(F)(F)F)cc1)Nc1ccccc1N2 (centres undefined)	86*	-2
O=C(Nc1ccccc1Cl)c1ncn[nH]1	26	-3
Cc1ccc(S(=O)(=O)NCCC2CCN(C(=O)c3ccccc3)CC2)cc1	46	3
COc1cccc(C(=O)N2C(C(=O)NC(C)C)COC23CCC(C)CC3)c1 (centres undefined)	-6	-5
O=C1C2=C(Nc3[nH]c(=O)[nH]c(=O)c3C2c2ccc(Cl)cc2)c2ccccc21 (centres undefined)	67*!	-4
CCC(=O)N1CCc2cc(N3CC(C(=O)Nc4cccc(SC)c4)CC3=O)ccc21 (centres undefined)	4	2
CC(=O)N1CCN(C2=Nc3ccccc3Oc3ccccc32)CC1	19	-2
CCn1c(N2CCC(C(=O)N3CCN(c4ccccn4)CC3)CC2)cc(=O)n(C)c1=O	53*	-1
NC(=O)NN=C1CCc2ccccc21	nt	4
Cc1cccc(CN2CCCn3nc(C(=O)NCc4ccc(N(C)C)cc4)cc3C2=O)c1	55*	0
COc1cccc(-c2nc(C3CCN(C(=O)c4ccccc4)CC3)no2)c1	13	0
COc1ccc(Cl)cc1C(=O)Nc1c2c(nn1-c1ccc(C)cc1)CS(=O)(=O)C2	3	-2
COc1ccc(OC)c(/C=c2\sc3nc(-c4ccc(Br)cc4)nn3c2=O)c1	-2	7
O=C1c2[nH]nc(-c3ccc(F)cc3)c2C(c2ccccc2[N+](=O)[O-])N1c1ccccc1 (centres undefined)	83*	-1
O=C(O)Cc1nc(-c2cccnc2)n[nH]1	-14	4
CCc1nccn1Cc1noc(-c2ccc(OC)cc2)n1	-5	0
CCC1=NN(C(=O)Cc2ccc(OC)cc2)C(O)(C(F)(F)F)C1 (centres undefined)	-9	2
Cc1ccc(NC(=O)N2CCn3cccc3C2C)cc1F (centres undefined)	5	79*
CCC(=O)NC(c1ccc(N(C)C)cc1)c1ccc2cccnc2c1O (centres undefined)	100*	3
O=c1cc(CN2CCCCC2)nc(N2CCCN(Cc3cccc(Cl)c3)CC2)[nH]1	20	-2
COc1cc(S(=O)(=O)N2CCc3ccccc3C2)ccc1Cl	-22	-2
Oc1cccc2ccc(/C=C/c3cc4c(cc3Cl)OCO4)nc12	56*	-7
CCN(CC)C1C(=O)Nc2ccc(Br)cc2C1c1ccccc1Cl (centres undefined)	94*	13
SMILES	mHTT CaM bind	Pf apPOL inh
COc1cccc(CNc2ncccn2)c1OC	4	-2
CN(C)c1ccc(/C=C/c2cc[n+](C)c3ccccc23)cc1	80*	3
CCCC(C)C(=O)Nc1ccc(Br)cc1 (centres undefined)	-14	-4
COc1ccc(/C=C2\C(=O)Nc3ccc(Cl)cc32)cc1OC	74*	-11
CC(C)(C)n1nc2c(c1NC(=O)c1ccco1)CS(=O)C2 (centres undefined)	2	6
COc1cccc(NC2=C(n3nnc4ccccc43)C(=O)c3ccccc3C2=O)c1	8	-1
COC(=O)C1CN(Cc2ccccc2)CCS(=O)(=O)N1Cc1ccc(C(F)(F)F)cc1 (centres undefined)	87*	-2
O=C(O)CC(C(=O)O)c1ccco1 (centres undefined)	-3	nt
Cc1ccnc(NC(=O)c2cc(I)ccc2Cl)c1	-11	-3
COc1ccc(NC(=O)N2CC3CC(NC(=O)c4cccs4)C2C3)c(C)c1 (centres undefined)	5	-3
CC(C)NC(=O)c1ccc(OCC2CCCN(C(=O)c3cccc(F)c3)C2)cc1 (centres undefined)	15	-2
CCOc1ccccc1N1CCN(C(=O)C2CCN(Cc3ccc(OC)c(OC)c3)CC2)CC1	-1	31
CSc1cccc(NC(=O)c2ccc(CN(c3ccccc3)S(C)(=O)=O)cc2)c1	7	-4
O=C(c1ccc(F)cc1)N1CCCC2(CC(c3ccc(Cl)cc3)=CO2)C1 (centres undefined)	-5	-4
O=S(=O)(C1CC1)N1CCCCC1c1nncn1CC1CC1 (centres undefined)	-5	-1
O=C1NCCOc2ccc(NC(=O)c3ccccc3C(F)(F)F)cc21	-8	2
O=C(NC(Nc1ccc(Br)cc1)C(=O)c1ccccc1)c1cccs1 (centres undefined)	63*	-2
Fc1ccc(C2Oc3ccccc3C3=C2C(c2cccs2)n2ncnc2N3)cc1 (centres undefined)	61*	-3
Cc1cccc(C(=O)N2CCC(C(=O)NCc3csc(-c4cccs4)n3)CC2)c1	9	9
COC(=O)c1sc2ccccc2c1NC(=O)c1ccc([N+](=O)[O-])s1	7	0
Oc1ccc(Br)c(C(Nc2ccccn2)c2ccc3cccnc3c2O)c1 (centres undefined)	100*	-4
Cc1occc1C(=O)Nc1ccc(I)cc1C(=O)O	60*	10
O=C(NC1CC1)c1ccc2c(c1)NC(=O)C(N1CCOCC1)S2 (centres undefined)	-1	-7
Cc1cccc(N2CCN(C(=O)c3ccc(Cl)cc3)CC2)c1C	-5	-9
COc1cc(Nc2ncc3c(n2)CCN(Cc2cccc(OC)c2OC)C3)cc(OC)c1	30	-6
SMILES	mHTT CaM bind	Pf apPOL inh
COc1ccc(Cl)cc1NC(=O)c1c(NCc2cccn2C)sc2c1CCCC2	65*	-15
Cc1ccc2nc(N3CCC(C(=O)NCc4ccccc4)CC3)[nH]c2c1	15	-24
O=c1ccc2cc(N=Cc3cc(Cl)cc(Cl)c3O)ccc2o1	nt	8
CCc1onc(C)c1C1CCCN1C(=O)Nc1ccc(Cl)cc1 (centres undefined)	-9	7
CC[C@@H]1CC=C[C@H]2[C@H]1C(=O)N(Cc1ccccc1)[C@H]2c1ccoc1	85*	-1
Cc1ccc(Nc2nc(-c3ccc(F)cc3)cs2)cc1	35	-5
COc1ccc(NC(=O)c2c(NC(=O)c3ccccc3Cl)sc3c2CCCC3)c(OC)c1	4	-9
COc1ccccc1/C=C/C=C1/N=C(c2ccccc2OC)OC1=O	9	-3
COc1cc(N=c2oc3c(O)cc(C(C)(C)C)cc3cc2C(N)=O)cc(OC)c1	56*	-8
O=C(CSCCCN1CCN(c2cccc(Cl)c2)CC1)NNC(=O)Nc1ccc(Cl)cc1	nt	2
COc1cccc2ccc(C3C(=O)c4ccccc4C3=O)nc12	2	-4
CSc1cccc(NC(=O)N2CCC3(CC2)Nc2cc(F)ccc2-n2cccc23)c1	25	-2

Assay outcomes (PubChem BioAssay)
